E-sel TNF inh – E-selectin induction blockers in HUVEC – imaging, immunofluorescence, high content, primary screen. HUVEC TNFa-induced E-selectin immunofluorescence. inhibition, % at 2 µM. 120,000 compounds, 0.71% hits;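 active = inhibition above the batch mean plus 3 SD, and confirmed as a hit on visual image review, cut at about 43% in these data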;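 also: 0% = TNF-stimulated DMSO wells and 100% = unstimulated control wells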
CYP2C9 inhib – blockers of cytochrome P450 2C9 activity – biochemical, luminescence, ADME assay, primary screen. P11712. CYP2C9 Supersomes, luciferin-H conversion. inhibition, % at 5 µM. 96,000 compounds, 20% hits. AID 777, 2007;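 active = blocking of liver enzyme CYP2C9 beyond about 50% at 5 µM, limit read from the data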
Target sequence (P11712 whole entry, looked up): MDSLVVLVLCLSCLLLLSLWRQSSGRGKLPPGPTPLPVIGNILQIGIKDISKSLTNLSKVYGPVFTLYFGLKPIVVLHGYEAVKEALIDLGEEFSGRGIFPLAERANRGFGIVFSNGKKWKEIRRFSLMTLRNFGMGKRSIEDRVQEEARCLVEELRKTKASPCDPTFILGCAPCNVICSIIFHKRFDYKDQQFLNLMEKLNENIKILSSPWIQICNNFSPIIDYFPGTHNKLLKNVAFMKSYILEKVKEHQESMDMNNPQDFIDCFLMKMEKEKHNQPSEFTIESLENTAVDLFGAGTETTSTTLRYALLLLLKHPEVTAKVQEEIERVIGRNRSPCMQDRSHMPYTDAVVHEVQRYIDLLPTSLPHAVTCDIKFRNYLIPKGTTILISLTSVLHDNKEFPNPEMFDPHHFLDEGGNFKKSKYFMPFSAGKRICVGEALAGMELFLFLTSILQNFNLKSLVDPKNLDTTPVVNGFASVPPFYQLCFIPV
F-actin modifier – modifiers of F-actin cytoskeleton organization, primary screen, imaging, HUVEC, phalloidin staining, high-content imaging; HUVEC TNFa F-actin phalloidin imaging; inhibition, % at 2 µM; 91,000 compounds, 0.18% hits; AID 836, 2007;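 active = inhibition above the batch mean plus 3 SD and confirmed as a hit by visual image inspection, cut at about 30% in these data, passing the limit was not always enough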
CYP2C9 act – human CYP2C9 activators, primary screen, biochemical, luminescence. 96,000 compounds, 1.4% hits. activation factor at 5 µM. recombinant CYP2C9, luciferin-H conversion; stronger effect = higher value; factor 1 = untreated enzyme, 0 = blocked. AID 1024, 2008;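 active = activation factor of 2 or more for CYP2C9 at a 5 µM dose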;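 also: 0 = sulfaphenazole-blocked wells and 1 = vehicle-only wells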
CYP2C19 activ – human CYP2C19 activators, primary screen, biochemical, luminescence. Cytochrome P450 2C19 (Homo sapiens), P33261. recombinant CYP2C19, luciferin-H EGE luminescence; stronger effect = higher value; 0 = fully inhibited enzyme, 1 = untreated enzyme. activation factor at 5 µM. 96,000 tested, under 10 active. AID 1025, 2008;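 active = activation factor of at least 2 at 5 µM in the primary screen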;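 also: 0 = wells with 2.5 mM tranylcypromine and 1 = vehicle-only wells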
CYP2C19 inhib – blockers of cytochrome P450 2C19 activity – biochemical, luminescence, ADME assay, primary screen; CYP2C19 Supersomes, luciferin-H EGE luminescence, 30 min; inhibition, % at 5 µM; 96,000 compounds, 21% hits; AID 778, 2007;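 active = CYP2C19 inhibition above a set limit at 5 µM in the primary screen, cut at about 50% in these data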;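 also: plate controls were negative control wells for no effect and 2.5 mM tranylcypromine positive control for full effect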
* marks the source's active call; other numbers are inactive results; / = no result given. An excerpt weighted towards active compounds, which were near 22% of everything screened.

SMILES | E-sel TNF inh | CYP2C9 inhib | F-actin modifier | CYP2C9 act | CYP2C19 activ | CYP2C19 inhib
CCOC(=O)N1CCC(NC(=O)C2CCN(c3nc(-c4ccc(OC)cc4)no3)CC2)CC1 | -39 | 25 | 17 | 0.8 | 0.9 | 14
O=C(CCc1ccccc1)Nc1ncc2c(n1)CCCC2=O | 72* | 42 | -7 | 0.6 | 0.8 | 20
CCOc1ccc(-c2nc(-c3cccnc3)no2)cc1OCC | / | 13 | 2 | 0.9 | 0.4 | 62*
CCSc1nnc(NC(=O)CSc2nnc(-c3c[nH]c4ccccc34)n2CC)s1 | -14 | 33 | -15 | 0.7 | 0.8 | 19
CC(CC(=O)Nc1ccncc1)c1ccccc1 (stereo not given) | 2 | 96* | 10 | 0 | 0 | 98*
Cc1ccc(NC(=O)C2CC(=O)n3c(nc4ccccc43)N2)cc1 (stereo not given) | -2 | -8 | 14 | 1.1 | 1.1 | -11
O=C(COc1ccc([N+](=O)[O-])cc1Cl)NCCc1ccccc1 | 88* | / | / | / | / | /
COc1ccccc1N(CC(=O)NCCSC(C)(C)C)S(C)(=O)=O | -30 | -9 | 23 | 1.1 | 0.8 | 16
COC(=O)C(NC=O)C(O)(Cc1ccccc1)C(F)(F)F (stereo not given) | -23 | 20 | 1 | 0.8 | 0.4 | 57*
CCOC(=O)c1c(-c2cccs2)csc1NC(=O)CC(C)C | 10 | 10 | 10 | 0.9 | 0.9 | 15
COc1ccccc1CCC(=O)Nc1nc2ccccc2[nH]1 | 7 | 1 | -12 | 1 | 0.4 | 62*
Cc1ccccc1C(=O)N1CCC(C(=O)N2CCN(S(=O)(=O)c3ccccc3F)CC2)CC1 | -20 | / | / | / | / | /
FC(F)(F)C1=CC(c2ccccc2)=NCCN1 | -3 | -3 | 7 | 1 | 1 | 2
CCc1ccccc1S(=O)(=O)Cc1ccc(C(=O)N2CCN(c3ccccn3)CC2)o1 | / | 5 | -4 | 1 | 0.6 | 39
COc1ccc(OC)c(S(=O)(=O)Nc2ccc(O)c3ccccc23)c1 | -28 | 84* | 9 | 0.2 | 0.2 | 76*
COc1ccc(COc2ccsc2C(=O)Nc2ccc(Cl)c(Cl)c2)cc1 | 21 | 55* | -11 | 0.4 | 0.7 | 34
CCCCNC(=S)NC1CCCC1 | -42 | / | / | / | / | /
Cc1ccc(C(=O)CSc2n[nH]c(-c3ccco3)n2)cc1C | 4 | 36 | -16 | 0.6 | 0.8 | 24
O=C(c1nn(Cc2ccccc2)c(=O)c2ccccc12)N1CCN(C/C=C/c2ccccc2)CC1 | -23 | 82* | -5 | 0.2 | 0.6 | 41
C/C(N)=C(/C#N)C(=O)CSc1nc(C2CCCCC2)n(-c2ccccc2)n1 | -26 | 77* | / | 0.2 | 0.8 | 23
Cc1cc(OCc2nc(-c3cccs3)no2)cc(C)c1Cl | / | 48 | -11 | 0.5 | 0.5 | 50*
CN1CCN(NC(=O)c2ccccc2F)CC1 | 24 | -17 | 39 | 1.2 | 1 | 5
O=C(NCCSc1ccccc1)c1cccnc1 | / | 22 | -6 | 0.8 | 0.6 | 40
Cc1nc(Cc2nnc(SCc3nc(N)nc(Nc4ccccc4C)n3)o2)cs1 | / | 51* | 3 | 0.5 | 0.7 | 30
O=C1COc2ccc(C(=O)COC(=O)Cc3ccccc3F)cc2N1 | 20 | / | / | / | / | /
SMILES | E-sel TNF inh | CYP2C9 inhib | F-actin modifier | CYP2C9 act | CYP2C19 activ | CYP2C19 inhib
CCOC(=O)CSC1=C(C#N)C(c2ccc(F)cc2)C(C(C)=O)=C(C)N1 (stereo not given) | -22 | 51* | -28 | 0.5 | 0.6 | 42
COc1ccc(S(=O)(=O)Nc2ccc(S(=O)(=O)N3CCCCC3)cc2)cc1C | -11 | 88* | 2 | 0.1 | 0.4 | 58*
Cc1ccc(NC(=S)NCc2cccnc2)cc1 | -40 | 14 | 6 | 0.9 | 0.3 | 70*
COc1ccc(-c2oc3ncn(CCN4CCOCC4)c(=N)c3c2-c2ccc(OC)cc2)cc1 | -35 | 13 | 2 | 0.9 | 0.4 | 63*
O=C(Nc1ccc(N2CCCC2)c(Cl)c1)c1ccc2c(c1)OCCO2 | 12 | / | 0 | / | / | /
COc1ccc(-c2cc(C(F)(F)F)nc(SCC(=O)Nc3cc(C)on3)n2)cc1 | -31 | -10 | 0 | 1.1 | 1.1 | -6
O=C(OCCCC(=O)N1CCOCC1)c1ccccc1 | -14 | -7 | -12 | 1.1 | 0.5 | 48
Cc1ccc2c(c1)N(CCC(=O)NCc1cccs1)C(=O)C(C)O2 (stereo not given) | 16 | 74* | / | 0.3 | 0 | 97*
COCCNS(=O)(=O)c1ccc(-c2ccc(S(=O)(=O)NCCOC)cc2)cc1 | -24 | / | / | / | / | /
COc1cccc(NC(=O)n2nc(N)cc2-c2ccc(Cl)cc2)c1 | -27 | 41 | / | 0.6 | 1 | 2
O=C(NC1(C(F)(F)F)NC(=O)N(Cc2cccnc2)C1=O)c1cccs1 (stereo not given) | 23 | 37 | -2 | 0.6 | 0.5 | 52*
O=C(C1CCN(S(=O)(=O)N2CCCCC2)CC1)N1CCCCC1 | -18 | / | / | / | / | /
CN(C)S(=O)(=O)c1cccc(NC(=O)c2cc3ccccc3o2)c1 | -9 | 61* | 10 | 0.4 | 0.8 | 21
CC(C)NS(=O)(=O)c1ccc(OCC(N)=O)c(Cl)c1 | -41 | 24 | 6 | 0.8 | 0.5 | 49
Cc1noc(C)c1C(=O)NCCc1ccccc1 | 13 | -8 | -3 | 1.1 | 0.9 | 5
CCc1c(C)nc2ncnn2c1N1CCCC(C(=O)NCc2ccc3c(c2)OCO3)C1 (stereo not given) | -28 | 70* | / | 0.3 | 0.7 | 29
O=[N+]([O-])c1ccc(N2CCCCCC2)c([N+](=O)[O-])c1 | 52 | 0 | -10 | 1 | 0.7 | 27
CCOC(=O)CSc1cc(CS(=O)(=O)c2ccccc2)nc(-c2ccccc2)n1 | -26 | 54* | -10 | 0.5 | 0.2 | 81*
COc1cc(S(=O)(=O)NCCc2ccc3c(c2)OCO3)ccc1-n1cnnn1 | -12 | 87* | 7 | 0.1 | 0 | 96*
CC(=O)Nc1ccc(S(=O)(=O)NCCC(=O)OCCN2C(=O)c3ccccc3C2=O)cc1 | 14 | 93* | 15 | 0.1 | 0.3 | 70*
COCc1cc(C)nc(NCCc2ccccc2)c1C#N | -15 | 4 | 1 | 1 | 0.5 | 52*
Cc1ccc(S(=O)(=O)N2CCN(C(=O)CSC3CCCC3)CC2)c(C)c1 | -15 | -39 | 5 | 1.4 | 0.2 | 76*
CN(CC(=O)Nc1cccnc1)S(=O)(=O)c1cc(Cl)ccc1Cl | -4 | 48 | 11 | 0.5 | 0.2 | 80*
CC1CN(c2oc(Cc3cccc4ccccc34)nc2C#N)CC(C)O1 (stereo not given) | / | 60* | -4 | 0.4 | 0.4 | 64*
CCOC(=O)c1ccc(NC(=O)C(CC)(CC)C(=O)OCC)cc1 | -42 | 65* | / | 0.4 | 0.2 | 77*
c1ccc(OCc2nn3c(Cn4nnc5ccccc54)nnc3s2)cc1 | 20 | 8 | / | 0.9 | 0.8 | 25
CN1CCN(C(=O)c2cc3nc(-c4ccc(F)cc4)cc(C(F)(F)F)n3n2)CC1 | -10 | -20 | 42 | 1.2 | 1.2 | -18
O=C(C1CC1)N1CCc2cc(S(=O)(=O)N3CCOCC3)ccc21 | 2 | -10 | 42 | 1.1 | 0.9 | 14

Screens deposited in PubChem BioAssay by several laboratories.
